Experiment [1] can be described thus: NCI Yeast Anticancer Drug Screen. Data for the rad50 strain (AID 155).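 Further: 0% = growth of vehicle-only cultures of the same strain.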 The settings on record: S. cerevisiae rad50 strain growth inhibition, hits give high values. In short, it runs like this: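 Inhibition values express reduced yeast growth in compound-treated cultures relative to vehicle-treated controls.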
Experiment [2] is described as follows: NCI Yeast Anticancer Drug Screen. Data for the mec2-1 strain (AID 157). The conditions noted are these: S. cerevisiae mec2-1 strain, hits give high values. In short, it runs like this:
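mec2-1 yeast strain, carrying an alteration in DNA damage repair or cell cycle control, was exposed to compounds; growth inhibition was measured relative to vehicle-treated controls.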

Experiment [3] is described as follows: NCI Yeast Anticancer Drug Screen. Data for the sgs1 mgt1 strain (AID 161).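 Further: 0% = growth of cultures given vehicle only.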 The settings on record: S. cerevisiae sgs1 mgt1 strain, hits give high values. Put shortly:
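This yeast growth screen uses a strain with defined DNA-repair lesions; compound-treated growth is compared with vehicle-treated growth.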

Experiment [4] can be described thus: NCI Yeast Anticancer Drug Screen. Data for the cln2 rad14 strain (AID 165).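 Further: 0% = growth equal to vehicle treated cultures.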 The conditions noted are these: S. cerevisiae cln2 rad14 strain, hits give high values. Put shortly: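 Yeast carrying cln2 and rad14 alterations (cell cycle control and DNA damage repair) were exposed to compounds. Growth inhibition was measured against vehicle-treated controls.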
The nature of experiment [5]: NCI Yeast Anticancer Drug Screen. Data for the bub3 strain (AID 167). The conditions noted are these: S. cerevisiae bub3 mutant strain, hits give high values. Put shortly: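 Steps: expose the mutant yeast strain to compound; grow alongside vehicle-treated cultures; measure growth; express inhibition against the vehicle cultures.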
Experiment [6] can be described thus: NCI Yeast Anticancer Drug Screen. Data for the mlh1 rad18 strain (AID 175). The settings on record: S. cerevisiae mlh1 rad18 strain growth inhibition, hits give high values. Put shortly:
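Growth inhibition of the yeast strain was measured after compound exposure and expressed relative to vehicle-treated controls. The strain carries defined defects in DNA damage repair.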

Setting [7] is: at 5.0 µM (retest, dose inferred, filed as 0.5).
[8] abbreviates: at 50.0 µM (retest, dose inferred, filed as 5.0).

Each structure is given as a SMILES string. About 79,000 compounds went through this panel and 15% of them were active in at least one assay; those are over-represented in the sample as a whole. Values without a mark were called inactive. The source made the active and inactive calls. No stated cut-off is given here; in the data, active means growth inhibition above about 70%; inactive means the rest.

Regarding `COC(=O)c1ccccc1CC1Cc2cccc(C)c2C1=O` (configuration not stated), the growth inhibition in experiment [1] (setting [7]) is -2%; in experiment [1] (setting [8]), 28%; in experiment [1] (at 50.0 µM), 65.2%; in experiment [2] (setting [7]), -3%; in experiment [2] (setting [8]), 47%; in experiment [2] (at 50.0 µM), 51%. The growth inhibition is 14% in experiment [3] (setting [7]); 64% in experiment [3] (setting [8]); 67.6% in experiment [3] (at 50.0 µM); -2% in experiment [4] (setting [7]); 11% in experiment [4] (setting [8]); 24.4% in experiment [4] (at 50.0 µM). Besides, the growth inhibition was 5% in experiment [5] (setting [7]); 80% (active) in experiment [5] (setting [8]); 79.7% (active) in experiment [5] (at 50.0 µM); 1% in experiment [6] (setting [7]); 40% in experiment [6] (setting [8]); 76% (active) in experiment [6] (at 50.0 µM).
For `CCOC(=O)/C(C#N)=C\c1cccc2ccccc12`, the growth inhibition in experiment [1] (setting [7]) was 13%; in experiment [1] (setting [8]) it was 57%; in experiment [1] (at 50.0 µM), 84% (active); in experiment [2] (setting [7]), 1%; in experiment [2] (setting [8]), 91% (active); in experiment [2] (at 50.0 µM), 92.3% (active). For the same compound, the growth inhibition was 5% in experiment [3] (setting [7]); 75% (active) in experiment [3] (setting [8]); 91.8% (active) in experiment [3] (at 50.0 µM); -17% in experiment [4] (setting [7]); 27% in experiment [4] (setting [8]); -12.4% in experiment [4] (at 50.0 µM). The growth inhibition was -4% in experiment [5] (setting [7]); 40% in experiment [5] (setting [8]); 96.2% (active) in experiment [5] (at 50.0 µM); -2% in experiment [6] (setting [7]); 94% (active) in experiment [6] (setting [8]); 95.7% (active) in experiment [6] (at 50.0 µM).
Consider `CSc1cc(Cl)c(C)cc1S(=O)(=O)NC(=O)Nc1ccc(Cl)cc1`, for which the growth inhibition was 25% in experiment [1] (setting [7]); 97% (active) in experiment [1] (setting [8]); 99.1% (active) in experiment [1] (at 50.0 µM); 34% in experiment [2] (setting [7]); 99% (active) in experiment [2] (setting [8]); 99% (active) in experiment [2] (at 50.0 µM). The growth inhibition in experiment [3] (setting [7]) is 24%; in experiment [3] (setting [8]), 97% (active); in experiment [3] (at 50.0 µM), 99.5% (active); in experiment [4] (setting [7]) it was 45%; in experiment [4] (setting [8]) it was 97% (active); in experiment [4] (at 50.0 µM), 98.7% (active). Further, the growth inhibition in experiment [5] (setting [7]) was 35%; in experiment [5] (setting [8]) it was 98% (active); in experiment [5] (at 50.0 µM), 98.5% (active); in experiment [6] (setting [7]) it was 29%; in experiment [6] (setting [8]), 99% (active); in experiment [6] (at 50.0 µM), 99.3% (active).
Consider `CC1CN(C(=S)NNC(C)c2cc3ccccc3cn2)CC(C)O1` (configuration not stated), for which the growth inhibition was 30% in experiment [1] (setting [7]); 96% (active) in experiment [1] (setting [8]); 87% (active) in experiment [1] (at 50.0 µM); 38% in experiment [2] (setting [7]); 99% (active) in experiment [2] (setting [8]); 89.8% (active) in experiment [2] (at 50.0 µM). Also, the growth inhibition in experiment [3] (setting [7]) was 26%; in experiment [3] (setting [8]) it was 98% (active); in experiment [3] (at 50.0 µM), 90.5% (active); in experiment [4] (setting [7]) it was 15%; in experiment [4] (setting [8]) it was 98% (active); in experiment [4] (at 50.0 µM), 90% (active). The growth inhibition in experiment [5] (setting [7]) was 39%; in experiment [5] (setting [8]), 99% (active); in experiment [5] (at 50.0 µM) it was 88.2% (active); in experiment [6] (setting [7]), 39%; in experiment [6] (setting [8]), 98% (active); in experiment [6] (at 50.0 µM), 91.3% (active).
`CC(Br)C(=O)c1ccc2cc(Cl)c3ccccc3c2c1` (configuration not stated): the growth inhibition in experiment [1] (setting [7]) is -2%; in experiment [1] (setting [8]), 99% (active); in experiment [1] (at 50.0 µM) it was -10.3%; in experiment [2] (setting [7]) it was 5%; in experiment [2] (setting [8]), 99% (active); in experiment [2] (at 50.0 µM) it was 31.4%. Also, the growth inhibition is 7% in experiment [3] (setting [7]); 99% (active) in experiment [3] (setting [8]); 46.3% in experiment [3] (at 50.0 µM); -4% in experiment [4] (setting [7]); 99% (active) in experiment [4] (setting [8]); -16.8% in experiment [4] (at 50.0 µM). Besides, the growth inhibition in experiment [5] (setting [7]) is 0%; in experiment [5] (setting [8]), 99% (active); in experiment [5] (at 50.0 µM), 67.8%; in experiment [6] (setting [7]), 7%; in experiment [6] (setting [8]), 99% (active); in experiment [6] (at 50.0 µM), 39.1%.
As for `C=C1CCC[C@@H]2[C@@](C)(CC3=CC(=O)C=CC3=O)C(C)CC[C@]12C` (some centres not stated), the growth inhibition in experiment [1] (setting [7]) was 39%; in experiment [1] (setting [8]) it was 96% (active); in experiment [1] (at 50.0 µM), 98.5% (active); in experiment [2] (setting [7]), 43%; in experiment [2] (setting [8]), 96% (active); in experiment [2] (at 50.0 µM) it was 88.7% (active). The growth inhibition in experiment [3] (setting [7]) is 54%; in experiment [3] (setting [8]), 97% (active); in experiment [3] (at 50.0 µM), 98.7% (active); in experiment [4] (setting [7]), 7%; in experiment [4] (setting [8]), 93% (active); in experiment [4] (at 50.0 µM) it was 95.2% (active). Moreover, the growth inhibition is 27% in experiment [5] (setting [7]); 96% (active) in experiment [5] (setting [8]); 98.6% (active) in experiment [5] (at 50.0 µM); 55% in experiment [6] (setting [7]); 95% (active) in experiment [6] (setting [8]); 98.5% (active) in experiment [6] (at 50.0 µM).
On to `O=C(Nc1cccc2ccccc12)OCC1CCc2ccccc2C1` (configuration not stated), for which the growth inhibition was -1% in experiment [1] (setting [7]); 6% in experiment [1] (setting [8]); 12.9% in experiment [1] (at 50.0 µM); -6% in experiment [2] (setting [7]); 2% in experiment [2] (setting [8]); 22.6% in experiment [2] (at 50.0 µM). Moreover, the growth inhibition is -4% in experiment [3] (setting [7]); 17% in experiment [3] (setting [8]); 54.2% in experiment [3] (at 50.0 µM); -8% in experiment [4] (setting [7]); -9% in experiment [4] (setting [8]); 9.25% in experiment [4] (at 50.0 µM). Moreover, the growth inhibition is -2% in experiment [5] (setting [7]); 29% in experiment [5] (setting [8]); 72.2% (active) in experiment [5] (at 50.0 µM); -5% in experiment [6] (setting [7]); 27% in experiment [6] (setting [8]); 31.1% in experiment [6] (at 50.0 µM).
As for `CN(N(P(c1ccccc1)c1ccccc1)P(c1ccccc1)c1ccccc1)P(c1ccccc1)c1ccccc1`, the growth inhibition in experiment [1] (setting [7]) is -1%; in experiment [1] (setting [8]) it was 2%; in experiment [1] (at 50.0 µM), 88.7% (active); in experiment [2] (setting [7]), -5%; in experiment [2] (setting [8]), 9%; in experiment [2] (at 50.0 µM), 81.9% (active). The growth inhibition was -15% in experiment [3] (setting [7]); 2% in experiment [3] (setting [8]); 88.2% (active) in experiment [3] (at 50.0 µM); 2% in experiment [4] (setting [7]); 0% in experiment [4] (setting [8]); 64.2% in experiment [4] (at 50.0 µM). Moreover, the growth inhibition is 1% in experiment [5] (setting [7]); -4% in experiment [5] (setting [8]); 76.5% (active) in experiment [5] (at 50.0 µM); -14% in experiment [6] (setting [7]); -17% in experiment [6] (setting [8]); 93.2% (active) in experiment [6] (at 50.0 µM).
Consider `N#C/C=C/C=C/C#N`, for which the growth inhibition in experiment [1] (setting [7]) was 1%; in experiment [1] (setting [8]), 2%; in experiment [1] (at 50.0 µM) it was 24.4%; in experiment [2] (setting [7]), 5%; in experiment [2] (setting [8]), 2%; in experiment [2] (at 50.0 µM), 79.8% (active). The growth inhibition in experiment [3] (setting [7]) was 2%; in experiment [3] (setting [8]), 3%; in experiment [3] (at 50.0 µM), 6.95%; in experiment [4] (setting [7]), -1%; in experiment [4] (setting [8]) it was -3%; in experiment [4] (at 50.0 µM) it was 78.4% (active). The growth inhibition in experiment [5] (setting [7]) was -2%; in experiment [5] (setting [8]), -5%; in experiment [5] (at 50.0 µM) it was 99.5% (active); in experiment [6] (setting [7]), -4%; in experiment [6] (setting [8]) it was -1%; in experiment [6] (at 50.0 µM), 56.3%.

The record behind these values is PubChem BioAssay (NCI).
